The record followed here is PubChem BioAssay (NCATS).

SMILES strings stand for the structures. Results filed as inconclusive are left out. The source made the active and inactive calls. Calls come from the whole dose curve; as a rule, active = well fitted inhibition curve with a large enough effect; inconclusive = small, poorly fitted or top-dose-only effect; inactive = no such curve, though single readings can be large or run the other way. Peptide text beside a SMILES is read from it.
% is set by controls: 0 for no effect and ±100 for the full control effect.

This experiment is described as follows: Primary qHTS for small molecule stabilizers of the endoplasmic reticulum resident proteome: Secreted ER Calcium Modulated Protein (SERCaMP) assay (AID 1508630). Conditions: SH-SY5Y GLuc-SERCaMP (Gaussia luciferase released on ER calcium loss) secretion, thapsigargin, luminescence; series mostly up to 38.4 µM. From the text:
Assay Provider: Brandon K. Harvey Ph.D.
National Institute on Drug Abuse, National Institutes of Health, Baltimore, MD
Endoplasmic reticulum (ER) dysregulation is associated with human pathologies including neurodegenerative, cardiovascular, muscular, and diabetic conditions. Maintenance of ER calcium is critical for functions of the ER and its depletion can lead to loss of ER resident proteins, in a process termed exodosis. Therapeutic compounds capable of attenuating the redistribution of ER proteins under pathological conditions may slow or stop disease progression. To identify such compounds, we performed a quantitative high-throughput screen (qHTS) using the SERCaMP assay, which monitors secretion of ER resident proteins triggered by calcium depletion.
SERCaMP was initially developed as a reporter of ER calcium homeostasis using a Gaussia luciferase with a modified signal peptide and carboxy-terminus (GLuc-SERCaMP), modifications that confer secretion of the reporter in response to ER calcium depletion (Henderson et al., 2014). The assay was used to screen 9,501 compounds, including a collection of drugs approved by the FDA (US), EMA (EU), NHI (Japan), and HC (Canada) regulatory agencies (Huang et al., 2011). Since the SERCaMP reporter reflects the exodosis phenomenon (Trychta et al., 2018a), compounds identified in the screen have the potential to prevent exodosis by different mechanisms such as stabilizing ER calcium or augmenting ERS retrieval.
1. Henderson, M.J., Wires, E.S., Trychta, K.A., Richie, C.T., and Harvey, B.K. (2014). SERCaMP: a carboxy-terminal protein modification that enables monitoring of ER calcium homeostasis. Mol Biol Cell 25, 2828-2839.
2. Huang, R., Southall, N., Wang, Y., Yasgar, A., Shinn, P., Jadhav, A., Nguyen, D.T., and Austin, C.P. (2011). The NCGC pharmaceutical collection: a comprehensive resource of clinically approved drugs enabling repurposing and chemical genomics. Sci Transl Med 3, 80ps16.
3. Trychta, K.A., Back, S., Henderson, M.J., and Harvey, B.K. (2018a). KDEL Receptors Are Differentially Regulated to Maintain the ER Proteome under Calcium Deficiency. Cell Rep 25, 1829-1840 e1826.
SEQUENCE No. (1, 2, 3, etc.); […] (e.g., Cells, Incubation, Reagent, etc.); VALUE and DESCRIPTION.
1; Reagent; 5 uL; 1000 SH-SY5Y cells per wells
3; Compound; 23 nL; Control inhibitor / compound library
5; Reagent; 100 nM; Thapsigargin
7; Reagent; 1 uL; 0.5x coelenterazine
8; Detection; Luminescence; ViewLux imaging system
NOTES (numbers refer to sequence above)
1; SH-SY5Y human neuroblastoma cells stably expressing GLuc-SERCaMP (SH-SY5Y-GLuc-ASARTDL) cells were seeded in 1,536 well white tissue culture treated plates (Corning, Cat# 7464) in DMEM-high glucose-sodium pyruvate (ThermoFisher Scientific, Cat #10569) supplemented with 10% bovine growth serum (Hyclone), 10 U/ml penicillin (Gibco), 10 ug/ml streptomycin (Gibco), and 20 mM HEPES.
2; Assay plates were incubated for 5 hour at 37C in a humidified incubator containing 5% CO2.
3; qHTS libraries (23 nl, final concentrations of 1.53 uM, 7.67 uM, 38.3 uM) or controls (neutral control: DMSO, positive control: dantrolene) were added using a Kalypsis pin-tool Robotic System equipped with 1536 pinheads.
4; Cells were then incubated for 16 hours at 37C, 5% CO2.
5; Thapsigargin was added at 100 nM to deplete ER calcium stores.
6; Cells were incubated for 4 hour (37 °C, 5% CO2)
7; Gaussia luciferase in the medium was measured by adding 1 ul of 0.5x coelenterazine (final concentration 0.07x) prepared in Gaussia Luciferase Glow Assay Buffer (Pierce), without addition of the Cell Lysis Buffer Reagent.
8; Luminescence was measured using a ViewLux […] CCD imaging system (Perkin Elmer) equipped with clear filters. […] The same controls were also used for the calculation of the Z' factor, a measure of assay quality control, as previously described (Zhang et al., 1999). […]
A general note: Quantitative high-throughput screening tests each substance at several concentrations.
Consider `COC(=O)C1=CO[C@@H](O[C@@H]2O[C@H](CO)[C@@H](O)[C@H](O)[C@H]2O)[C@@H]2[C@@H](C)[C@@H](O)C[C@H]12`, for which the result was inactive. In the case of `CCCCC/C=C\C/C=C\CCCCCCCC(=O)O`, the activity change, negative = inhibition is -23.8% [at 3.88 µM] (inactive).

For `O=C(O)CC/C=C\CC[C@H]1[C@@H](N2CCCCC2)[C@@H](O)C[C@@H]1OCc1ccc(-c2ccccc2)cc1`, the outcome was inactive. With `Cc1ccc(Sc2cncc3sc(C(N)=O)cc23)cc1`, the result was inactive. Still for that read-out and setting: the value for `CCOC(=O)C1=CC2(CC)CCCN3CCc4c(n1c1ccccc41)C32` (stereo not given) was “inactive”. On the same count and under the same terms, the value for `CC(=O)N[C@@H](CC(=O)O)C(=O)N[C@@H](CCC(=O)O)C(=O)O` (Ac-Asp-Glu-OH) was “inactive”; that for `Cc1cc(/C=C/c2ccc3cc(N(C)C)ccc3[n+]2C)c(C)n1-c1ccccc1` was “inactive”; that for `CN1Cc2c(N)cccc2C(c2ccccc2)C1` (stereo not given) was “inactive”. The same measure, in the same setting: the value for `CC(C)N=c1cc2n(-c3ccc(Cl)cc3)c3ccccc3nc-2cc1Nc1ccc(Cl)cc1` was “inactive”; that for `CC1=C(/C=C/C(C)=C/C=C/C(C)=C/CO)C(C)(C)CCC1` was “inactive”.
